Measurements from the OligoGym collection.

target: SECISBP2L; assay: pooled miR-30 sensor sort-seq; sequence = guide strand; conditions: shRNA
Further: reference of the scale not given here.

| Sequence | sensor-assay potency score (higher = more potent) |
| --- | --- |
| TTGTTGAATATTCTCATCCTTA | -0.343 |
| TTGAAACCCATCTTCATCCTGT | 0.983 |
| TTTCTGAATACTCTTGAGCTGT | -0.537 |
| TTGCTGTGAAGCATCTACCAGA | -0.408 |
| TTGATCGACTATCAGGACCTGC | -0.0412 |
| TAGTGTGAAAAGAAGCTGCAGT | 0.417 |
| TAGCTGAGGTAGTACTGCCTGT | -0.712 |
| TTCCTGGGAAACAATCTCCTGT | -0.00713 |
| TATAACACACTTGATCTTGTTT | 0.0597 |
| TACGCTAACAGGAACCAGCTTG | -0.34 |
| TAGTCCAGTATCTTCCTGGGAA | -0.242 |
| TATAACATTATAGAGAGCCTCA | -0.0315 |

target: SECISBP2; assay: as above; conditions: shRNA

| Sequence | sensor-assay potency score (higher = more potent) |
| --- | --- |
| TTGACATCTGCTGATAACTTGA | -0.133 |
| TTTTCTTCTTAAACAGAGCTTT | -0.323 |
| TAACATTTTTAGGATCTGCTGA | 0.162 |
| TTTGTTGTAGGAAGGATCCGAA | -0.00971 |
| TTCGCTTATGGTAACCATCTGA | 0.0735 |
| TTGCAGTTCAGGAAAGTCCAGT | -0.458 |
| TTGAGAGCAAACACAAAGGGAA | -0.174 |
| TAACACAAGCATCCACTTCTTT | -0.191 |
| TTTCAAACTATTCTCAGCGTAA | -0.344 |
| TTTGACTGTATCTTCTCACAGT | 0.358 |
| TTCACTGTCAAACTTTTGCTGA | -0.0289 |
| TTTGATAACACTGCAGCTGGTT | 0.27 |

target: SELL; assay: as above; conditions: shRNA

| Sequence | sensor-assay potency score (higher = more potent) |
| --- | --- |
| TTGTCTCGGCAGAATCTTCTAG | -0.184 |
| TTTGACATATTGGACTAGGATT | -1.37 |
| TAATTGTCTCGGCAGAATCTTC | -1.3 |
| TAGGATTTGACCAGATTCCAGA | -0.318 |
| TTCTCTTGGATTTCTTGCCTTT | 0.216 |
| TTGTATGGCAACTAAATCTGTG | -0.502 |
| TCACTTGACAGGTTGGTTCTGG | 0.848 |
| TTGATATAGATCTCCACGCAGT | -0.218 |
| TTAATCATTGAGAAACTTTTGT | -0.0417 |
| TAAATCTGTGTAATTGTCTCGG | 0.157 |
| TTCAGTAAGAGATTTGTTGGTT | 0.629 |
| TTATTGATGATTTCTACACATT | -1.76 |

target: SELO; assay: as above; conditions: shRNA

| Sequence | sensor-assay potency score (higher = more potent) |
| --- | --- |
| TTCCTCAGCACGTACTTCGGGT | -0.346 |
| ATCTTCTGCAGGTAGTGCCTTT | -1.13 |
| TTCGCTGCATAGAAACTCCCGG | 0.0168 |
| TTGTCGGTGTTGAGCACGCCGT | -1.37 |
